Consider 14 compounds from PubChem BioAssay (NCI).

Among the test systems are SK-MEL-2 melanoma; EKVX NSCLC; SN12C renal; UO-31 renal; TK-10 renal; ACHN renal; CAKI-1 renal; A498 renal; CCRF-CEM leukemia; MOLT-4 leukemia.
Common to all, as to test: NCI-60 one-dose screen, 48 h (100 = growth as untreated, 0 = no growth, -100 = all killed)
What all share (settings): 10 µM unless noted

This is part of a sample that, as a whole, favours compounds with a hit. Of some 83,000 tested, about 20% had one in any assay.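 The test compound was applied at a single concentration to cells in 96-well plates for 48 hours, and percent growth was recorded.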 Unmarked numbers belong to inactive results. The source made the active and inactive calls. How the source made its calls: active means growth percent below 10; inactive means the rest.

For `O=C1C=Cc2ncccc2C1=O`, the growth was 114% in the assay on SK-MEL-2 melanoma; 64.7% in the assay with EKVX NSCLC; 65.2% in the assay with SN12C renal; 68.3% in the assay on UO-31 renal; 111% in the assay on TK-10 renal; 76.1% in the assay on ACHN renal. The growth is 81.2% in the assay on CAKI-1 renal, 125% in the assay with A498 renal, -37.5% (active) in the assay with CCRF-CEM leukemia and 0.968% (active) in the assay with MOLT-4 leukemia.
Turning to `Oc1ccc(Nc2ccccc2)cc1`, the growth is 125% in the assay on SK-MEL-2 melanoma; 81.6% in the assay with EKVX NSCLC; 90.3% in the assay on SN12C renal; 68.4% in the assay with UO-31 renal; 117% in the assay on TK-10 renal; 46.9% in the assay with ACHN renal. The growth in the assay with CAKI-1 renal is 65.4%; in the assay with A498 renal, 87.4%; in the assay on CCRF-CEM leukemia it was 0.482% (active); in the assay on MOLT-4 leukemia it was 88.6%.
Regarding `CN1CCN(c2nc(-c3csc(-c4cccs4)n3)cc3ccccc23)CC1`, the growth is 39.7% with SK-MEL-2 melanoma; 68.3% in the assay on EKVX NSCLC; 71% in the assay on SN12C renal; 59.8% in the assay on UO-31 renal; 79% in the assay with TK-10 renal; 31.4% with ACHN renal. Moreover, the growth with CAKI-1 renal was 39.6%; in the assay with A498 renal, 10.5%; with CCRF-CEM leukemia, 30.7%; in the assay with MOLT-4 leukemia, 9.46% (active).
Consider `COC(=O)[C@]12CC[C@@H](C)[C@H](C)[C@@H]1C1=CC[C@@H]3[C@@]4(C)C[C@@H](OC(C)=O)[C@H](OC(C)=O)[C@@](C)(COC(C)=O)[C@@H]4[C@H](O)C[C@@]3(C)[C@]1(C)CC2`, for which the growth is -2.42% (active) in the assay on SK-MEL-2 melanoma; 10.7% in the assay with EKVX NSCLC; 11% with SN12C renal; 10.9% in the assay on UO-31 renal; -1.29% (active) in the assay with TK-10 renal; 11.8% in the assay on ACHN renal. For the same compound, the growth in the assay with CAKI-1 renal was 11.6%; in the assay with A498 renal, 5.15% (active); in the assay with CCRF-CEM leukemia it was 12%; with MOLT-4 leukemia it was 3.95% (active).
On to `COc1ccc2c(c1)C(Br)=C(CCO)C2c1ccccc1` (stereo not given), for which the growth was 85% in the assay on SK-MEL-2 melanoma; 75.8% in the assay on EKVX NSCLC; 99.2% in the assay on SN12C renal; 62.4% in the assay on UO-31 renal; 67% in the assay on TK-10 renal; 4.96% (active) in the assay on ACHN renal. For the same compound, the growth in the assay on CAKI-1 renal is 37%; in the assay with A498 renal it was 35.6%; in the assay on CCRF-CEM leukemia, 95.2%; with MOLT-4 leukemia, 114%.
Consider `O=P(O)(c1ccccc1)c1ccccc1I`, for which the growth is 96% in the assay on SK-MEL-2 melanoma; 94.7% with EKVX NSCLC; 99.3% in the assay with SN12C renal; 83.4% in the assay on UO-31 renal; 102% in the assay with TK-10 renal; 106% in the assay on ACHN renal. Besides, the growth with CAKI-1 renal is 90.1%; in the assay on A498 renal it was 92.6%; in the assay on CCRF-CEM leukemia it was 94.6%; in the assay on MOLT-4 leukemia, 97.7%.
`CC/C(=N/NC(N)=O)c1ccccc1`: the growth in the assay with SK-MEL-2 melanoma is 115%; in the assay with EKVX NSCLC it was 91.5%; in the assay with SN12C renal, 106%; with UO-31 renal, 86.4%; with TK-10 renal, 105%; in the assay on ACHN renal, 108%. Moreover, the growth was 94.7% with CAKI-1 renal, 105% in the assay on A498 renal, 94.2% in the assay on CCRF-CEM leukemia and 98% in the assay on MOLT-4 leukemia.
Turning to `Brc1cnc2[nH]cc(-c3nnc(-c4ccccc4)o3)c2c1`, the growth is 73.3% in the assay on SK-MEL-2 melanoma; 31.4% with EKVX NSCLC; 79.9% in the assay on SN12C renal; 45.2% in the assay on UO-31 renal; 58.9% in the assay on TK-10 renal; 28.9% in the assay on ACHN renal. In addition, the growth was 34.2% with CAKI-1 renal, 47% in the assay with A498 renal, 102% in the assay on CCRF-CEM leukemia and 74.3% in the assay on MOLT-4 leukemia.
With `COc1cc2ncnc(Nc3ccc(Oc4ccnc(C)c4)c(C)c3)c2cc1NC(=O)CC1CCSS1` (stereo not given), the growth with SK-MEL-2 melanoma is -57.7% (active); with EKVX NSCLC, -1.66% (active); with SN12C renal it was 21.3%; with UO-31 renal, -23.7% (active); in the assay with TK-10 renal, -68.6% (active); in the assay with ACHN renal, 10.5%. Moreover, the growth is 3.34% (active) in the assay on CAKI-1 renal, 66.8% with A498 renal, -30.8% (active) in the assay with CCRF-CEM leukemia and -56.8% (active) in the assay on MOLT-4 leukemia.
In the case of `COc1ccc(/C=C/C(=O)NCC(C)O)cc1` (stereo not given), the growth in the assay with SK-MEL-2 melanoma was 93.3%; in the assay on EKVX NSCLC it was 99.4%; in the assay with SN12C renal, 105%; in the assay with UO-31 renal it was 81.9%; in the assay with TK-10 renal, 89.1%; in the assay with ACHN renal it was 102%. The growth in the assay with CAKI-1 renal is 95.8%; with A498 renal, 92.7%; in the assay with CCRF-CEM leukemia, 106%; in the assay on MOLT-4 leukemia it was 109%.
For `COc1ccc2[nH]cc(-c3nc(-c4c[nH]c5ncccc45)cs3)c2c1`, the growth is 32.9% in the assay on SK-MEL-2 melanoma; 64.4% with EKVX NSCLC; 53.2% with SN12C renal; 15.1% in the assay on UO-31 renal; 31.9% in the assay with TK-10 renal; 19.8% with ACHN renal. Further, the growth with CAKI-1 renal is 4.05% (active); with A498 renal, 10.9%; with CCRF-CEM leukemia, 28.3%; with MOLT-4 leukemia, 8.76% (active).
As to `C[Si](C)(C)Cc1ccccc1`, the growth was 163% with SK-MEL-2 melanoma; 110% in the assay on EKVX NSCLC; 108% with SN12C renal; 95.9% in the assay on UO-31 renal; 122% with TK-10 renal; 106% in the assay on ACHN renal. The growth is 98.5% with CAKI-1 renal, 164% in the assay on A498 renal, -49.7% (active) with CCRF-CEM leukemia and 118% in the assay on MOLT-4 leukemia.
Turning to `COc1cc(-c2c(C#N)c(-c3cccs3)nc3c2c(-c2ccccc2)nn3-c2ccccc2)ccc1O`, the growth is 81% in the assay on SK-MEL-2 melanoma; 79.9% in the assay on EKVX NSCLC; 89.2% with SN12C renal; 89.1% with UO-31 renal; 101% in the assay with TK-10 renal; 86.1% in the assay with ACHN renal. The growth with CAKI-1 renal is 66.6%; in the assay with A498 renal, 106%; in the assay with CCRF-CEM leukemia, 83.2%; with MOLT-4 leukemia, 59.9%.
For the compound `Cc1ccc2c(c1)c1nc3cc(C)c(C)cc3nc1n2CCN(C)C`, the growth in the assay with SK-MEL-2 melanoma is 35.8%; in the assay on EKVX NSCLC it was 19.7%; in the assay on SN12C renal, 13.5%; in the assay on UO-31 renal, -10.4% (active); with TK-10 renal, 27.7%; with ACHN renal, -0.699% (active). The growth in the assay with CAKI-1 renal is 2.44% (active); with A498 renal, 35.7%; in the assay on CCRF-CEM leukemia, 26.4%; in the assay with MOLT-4 leukemia, 8.57% (active).
